Data reported in PubChem BioAssay AID1376 (SRMLSC, 2008).
About 530 (0.24%) of roughly 220,000 compounds were called active. Rule as the data show it: active = inhibition above about 13%; inconclusive = no clear call, values can overlap the other calls; inactive = below that. Many of the other results were omitted from the sample, so actives are more common in it than they were. Results with a measured potency or affinity are listed apart.

Each compound was assayed against Bifunctional protein GlmU (Mycobacterium tuberculosis (strain ATCC 25618 / H37Rv)) (UniProt P9WMN3) (assay: inhibition of mycobacterial GlmU enzyme – biochemical, glucosamine-1-phosphate acetyltransferase (AID 1376;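 also: 0% = complete reaction with vehicle and 100% = reaction without substrate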)). Conditions: M. tuberculosis GlmU acetyltransferase enzyme assay; active compounds read high;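 tested at 30 µM in the primary screen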.
Sequence of Bifunctional protein GlmU (Mycobacterium tuberculosis (strain ATCC 25618 / H37Rv)) (P9WMN3 whole entry, looked up): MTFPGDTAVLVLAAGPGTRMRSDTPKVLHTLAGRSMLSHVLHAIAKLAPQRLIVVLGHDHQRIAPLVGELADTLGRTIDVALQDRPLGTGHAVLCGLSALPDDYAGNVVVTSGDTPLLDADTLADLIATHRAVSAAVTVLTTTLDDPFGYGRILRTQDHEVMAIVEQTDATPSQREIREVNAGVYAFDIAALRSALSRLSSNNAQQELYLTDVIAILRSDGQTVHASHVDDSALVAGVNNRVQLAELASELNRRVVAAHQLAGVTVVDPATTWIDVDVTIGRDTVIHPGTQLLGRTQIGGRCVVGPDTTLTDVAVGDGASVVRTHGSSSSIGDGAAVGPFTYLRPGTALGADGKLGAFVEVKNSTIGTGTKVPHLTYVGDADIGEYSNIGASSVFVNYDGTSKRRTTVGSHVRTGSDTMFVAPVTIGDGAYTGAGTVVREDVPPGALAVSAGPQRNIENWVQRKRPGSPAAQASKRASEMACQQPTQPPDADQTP

Row | SMILES | inhibition
1 | O=C(/C=C/c1ccccc1)Oc1cccc2cccnc12 | 0.34% (inactive)
2 | Cc1[nH]c(=O)[nH]c(=O)c1/C=N/NC(=O)CCNC(=O)OC(C)(C)C | -1.18% (inactive)
3 | COCc1cc(C)nc(SCC(=O)Nc2cccc3cccnc23)c1C#N | 15.1% (active)
4 | O=c1[nH]c(=O)n(-c2cccc3ccccc23)c(O)c1/C=N/N1CCCCC1c1cccnc1 (stereo not drawn) | -5.46% (inactive)
5 | Cc1ccc(-c2nc(C)sc2CC(=O)Nc2nnc(C)s2)cc1 | -1.22% (inactive)
6 | Cc1ccc(N2C(=O)CS/C2=C(\C(Cl)=C(Cl)Cl)[N+](=O)[O-])cc1 | 12.9% (active)
7 | CC1=C(C(=O)Nc2ccccn2)C(c2ccc(Br)cc2)NC(=S)N1 (stereo not drawn) | 14.3% (active)
8 | CCOc1cc(/C=N/N=C2/NC(=O)C(CC(=O)O)S2)ccc1OS(=O)(=O)c1ccc(C)cc1 (stereo not drawn) | 13.1% (active)
9 | CC12CCC(C(=O)NCc3ccccc3)(OC1=O)C2(C)C (stereo not drawn) | 1.44% (inactive)
10 | CCN(CC)c1ccc(C=C2C(=O)OC3(CCCC3)OC2=O)cc1 | -0.14% (inactive)
11 | COc1ccc(S(=O)(=O)N(C)CC(=O)Nc2ccc3c(c2)OCO3)cc1OC | -3.21% (inactive)
12 | CC(=O)Nc1ccc(NC(=O)C(Cc2ccccc2)NC(=O)C2CCCCC2)cc1 (stereo not drawn) | 1.61% (inactive)
13 | S=c1[nH]nc(-c2ccccc2)n1/N=C/C=C/c1ccco1 | 6.1% (inactive)
14 | CCCCOC(=O)Nc1ccc(S(=O)(=O)Nc2nccs2)cc1 | -2.11% (inactive)
15 | CC1CCN(c2nncc3ccccc23)CC1 | 31.2% (active)
16 | CCCCn1c(SCC(=O)NCc2ccco2)nc2ccc(N3CCOCC3)cc2c1=O | 5.76% (inactive)
17 | CCOC(=O)C1CCN(c2cc(C)nc3cc(-c4cccc(F)c4)nn23)CC1 | 0.46% (inactive)
18 | O=c1oc2ccccc2c2oc3cc(O)c(O)cc3c12 | 2.91% (inactive)
19 | O=S1(=O)c2ccccc2N=NN1Cc1cc(Cl)cc(Cl)c1 | 3.2% (inactive)
20 | Cc1cc(=O)oc2cc(OCC#N)ccc12 | -3.06% (inactive)
21 | O=C(CC1Sc2ccccc2NC1=O)Nc1cccc(C(=O)O)c1 (stereo not drawn) | -2.21% (inactive)
22 | Cc1cccc(-n2c(=O)[nH]c3c(C(N)=O)nc(C(C)C)nc32)c1 | 0.14% (inactive)
23 | CC(C(=O)N=c1sc2ccccc2n1C)N1C(=O)C2CC=CCC2C1=O (stereo not drawn) | 13.6% (active)
24 | O=C(NCC(=O)N(c1ccccc1)C(C(=O)NC1CCCCC1)c1cccnc1)c1cccs1 (stereo not drawn) | -3.93% (inactive)
25 | O=C(NCc1ccc2c(c1)OCO2)c1cc(-c2ccc(Cl)cc2Cl)on1 | -0.34% (inactive)
26 | COc1ccc(/C=N/n2c(-c3ccco3)nc3ccccc3c2=O)cc1 | -1.21% (inactive)
27 | CN1CCN(C(=S)NC(=O)c2ccc(Br)cc2)CC1 | -2.25% (inactive)
28 | O=C(N/N=C/C=C/c1ccco1)/C(=C/c1ccccc1)NC(=O)c1ccccc1 | 3.94% (inactive)
